Cruzain noTriton = inhibitors of Trypanosoma cruzi cruzain without detergent | P25779 | purified cruzain, Z-FR-AMC fluorescence, no detergent | Potency, µM, without a hit: max response, negative = inhibition, hits mostly inhibitors | actives 2.3% (n = 200,000) | AID 1476;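 further: plate controls were enzyme without inhibitor for no effect and buffer without enzyme for full effect; nearly all actives have a fitted effect of over 40% in size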
Target sequence (P25779 123-467 limits assumed): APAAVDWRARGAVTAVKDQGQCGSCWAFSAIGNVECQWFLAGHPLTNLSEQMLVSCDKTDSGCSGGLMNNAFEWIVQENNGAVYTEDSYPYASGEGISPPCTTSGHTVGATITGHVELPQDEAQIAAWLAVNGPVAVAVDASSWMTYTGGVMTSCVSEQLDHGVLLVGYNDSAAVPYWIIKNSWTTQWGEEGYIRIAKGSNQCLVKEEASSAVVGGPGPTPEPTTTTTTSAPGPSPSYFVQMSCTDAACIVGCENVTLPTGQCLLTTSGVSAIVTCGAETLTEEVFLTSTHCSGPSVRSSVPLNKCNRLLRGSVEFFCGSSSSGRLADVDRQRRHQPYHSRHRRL
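Purified cruzain at 1.5 nM, pre-incubated 15 min with compound at room temperature in 100 mM sodium acetate pH 5.5, 5 mM DTT, 0.00005% Triton X-100. Reaction started with 2 uM Z-FR-AMC; AMC fluorescence increase over 60 s gives rate.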
Cruzain Triton = inhibitors of Trypanosoma cruzi cruzain with detergent; Potency, µM, without a hit: max response, negative = inhibition, hits mostly inhibitors; actives 0.43% (n = 200,000); purified cruzain, Z-FR-AMC fluorescence, 0.01% Triton;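 further: plate controls were neutral wells for no effect and buffer without enzyme for full effect; nearly all actives have a fitted effect of over 40% in size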
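Detergent-containing arm of a paired screen for aggregation-based inhibition: 0.01% Triton X-100 present. Cruzain at 1.5 nM cleaved 2 uM Z-FR-AMC at pH 5.5 with 5 mM DTT; AMC fluorescence gain over 60 s measured activity.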
Active calls of the source: *; ? = inconclusive. Most compounds without a hit are left out; they make up all but 2.5% or so of the library. The call rests on the fitted dose curve; in most records, active means well fitted curve in the direction sought with a large enough effect; inconclusive means small, poorly fitted or top-dose-only effect, or another doubt; inactive means no such curve, though single readings can be large; an effect the other way counts as inactive or inconclusive. Potency means the concentration at half of the fitted maximal effect.

SMILES	Cruzain noTriton	Cruzain Triton
COc1cccc(-n2c(SCc3ccccc3C)nc3c([nH]c4ccccc43)c2=O)c1	3.98µM*	0.0%
CCc1nc2cccnc2n1-c1ccc(CC(=O)Nc2ccc(C)cc2)cc1	2.1%	-9.7%
COc1ccc(-c2nc3cnc(OC)nc3n(Cc3cccc(OC)c3)c2=O)cc1	-4.0%	2.0%
CC(=O)N1CCc2cc(Br)cc(S(=O)(=O)CCC(=O)NCc3ccc(F)cc3)c21	-0.5%	-3.0%
COc1ccccc1CNC(=O)C(Cc1ccccc1)NS(=O)(=O)c1ccc2c(c1)CCN2C(C)=O (configuration not stated)	-16.4%	-3.5%
O=C(CN1C(=O)COc2ccc(S(=O)(=O)N3CCCC3)cc21)N1CCN(c2ccccc2F)CC1	3.2%	-2.0%
CC1CN(C(=O)c2ccccc2)C(=Nc2cccc(S(=O)(=O)N(C)C)c2)S1 (configuration not stated)	2.7%	-0.5%
Cc1cc(C)cc(OCC(=O)Nc2ccc3c(c2)C(=O)c2ccccc2C3=O)c1	25.1µM*	-1.3%
N#Cc1cccc(NC(=O)N2CCCC3(CCN(C(=O)c4ccco4)CC3)C2)c1	-3.9%	2.3%
COc1ccc(NC(=O)Cn2cc(S(=O)(=O)c3ccc(C)cc3)c(=O)c3ccccc32)cc1OC	?	-5.6%
COc1cc(C)ccc1OCCOc1cc(C)ccc1Cl	20µM*	-0.7%
Cc1c(CC(=O)NCc2ccccc2Cl)c(=O)oc2cc(O)ccc12	?	-28.6%
COc1ccc2nc(NC(=O)Cc3cccs3)sc2c1	-13.2%	0.3%
CCOc1ccccc1OCC(=O)Nc1ccc(N2CCCCC2)cc1	-4.8%	1.9%
CC(=O)N1CCc2cc(S(=O)(=O)NC(Cc3ccccc3)C(=O)Nc3cccc(C)c3)ccc21 (configuration not stated)	-21.7%	-1.6%
Fc1ccc(Nc2nc(-c3ccoc3)nc3ccccc23)cc1	25.1µM*	-9.8%
CCOc1ccccc1NC(=O)c1c(C)cc(C)nc1SCC(=O)c1cccc(OC)c1	-8.3%	-4.8%
CCN(Cc1ccccc1)Cc1c(O)ccc2c(=O)c(-c3ccc(Cl)cc3)coc12	-8.5%	-2.1%
Cc1ccc(-c2cn3c(n2)sc2cc(C(=O)NC4CCCCCC4)ccc23)c(C)c1	10µM*	-1.2%
O=C(Oc1ccc(NC2=C(Cl)C(=O)c3ccccc3C2=O)cc1)c1ccc([N+](=O)[O-])cc1	12.6µM*	-3.1%
O=C1NC(=O)N(CCC2=CCCCC2)C(=O)/C1=C\c1cccs1	6.5%	-2.9%
Nc1nnnn1/N=C/c1ccccc1OCc1ccc(Cl)cc1	-28.3%	-4.6%
CCOc1ccccc1OCCCC(=O)OCC(=O)Nc1cccc(Cl)c1	1.0%	-6.4%
Cn1cccc1/C=C1\C(=O)NC(=O)N(CCC2=CCCCC2)C1=O	20µM*	-5.5%
COc1ccc(C2CC(c3ccccc3)=NN2c2ccc(N)cc2)cc1 (configuration not stated)	20µM*	-10.4%
SMILES	Cruzain noTriton	Cruzain Triton
N#C/C(=C\C1=C(N2CCOCC2)C(=C\c2ccc(Cl)cc2)/CC1)C(=O)Nc1ccccc1F	10µM*	-8.3%
COc1ccccc1N(C)C(=O)Cn1c(=O)oc2cc(S(=O)(=O)N3CCCC3)ccc21	1.5%	-1.9%
CCOC(=O)c1ccc(NC(=O)Nc2cc(C)on2)cc1	15.8µM*	2.0%
COc1ccc(N2CCN(S(=O)(=O)CCNC(=O)Cc3ccc(OC)c(OC)c3)CC2)cc1	13.1%	-0.6%
COC(=O)c1sc2cccc(F)c2c1S(=O)(=O)Nc1ccc(C)cc1Cl	-3.5%	-11.9%
O=C(Nc1nnc(CSCc2ccccc2F)s1)c1cccc([N+](=O)[O-])c1	?	-7.4%
O=C(CSc1nc2ccc(Cl)cc2[nH]1)NC1CCCc2ccccc21 (configuration not stated)	-1.1%	-10.2%
COc1cc2c(cc1NC(=S)NC(=O)c1c(OC)cccc1OC)oc1ccccc12	6.31µM*	-4.5%
COC(=O)COc1ccc(S(=O)(=O)N2CCc3ccccc3C2)cc1C	7.7%	-2.9%
COc1ccc(N2CCN(C(CNC(=O)C(=O)NCc3ccc(C)cc3)c3cccnc3)CC2)cc1 (configuration not stated)	4.5%	0.2%
CCc1nnc(NC(=O)c2ccc(-c3cc(C(F)(F)F)ccc3Cl)o2)s1	-8.1%	-3.7%
CC(C)C(=O)Nc1sc2c(c1-c1nc3ccccc3[nH]1)CCCC2	20µM*	-1.0%
c1ccc(CNc2nc(-c3ccoc3)nc3ccccc23)cc1	25.1µM*	-3.5%
O=C(CCn1c(=O)oc2ccccc21)Nc1nc2ccccc2s1	10.0%	-8.1%
COc1ccc(C)cc1NC(=O)C(NS(=O)(=O)c1cccs1)c1ccccc1 (configuration not stated)	-25.2%	-2.4%
CS(=O)(=O)Nc1cccc(-c2nccc(Nc3ccc(F)cc3)n2)c1	1.9%	-7.1%
O=C(Nc1nnc(COc2ccc(Cl)cc2)s1)c1ccc([N+](=O)[O-])cc1	-9.3%	4.4%
Cc1cc(C(=O)CSc2nnc(-c3ccc(F)cc3)o2)c(C)n1CC1CCCO1 (configuration not stated)	14.8%	3.9%
C#CCn1c(=NC(=O)c2ccc(Br)s2)sc2cc(NC(C)=O)ccc21	-18.1%	-11.8%
O=c1c(-c2cccs2)nc2cncnc2n1Cc1ccc(F)cc1	-11.8%	1.2%
Cc1ccc(CN(Cc2ccco2)C(=O)c2oc3ccc(C)cc3c2C)cc1	?	-7.3%
O=C(COC(=O)c1c2c(nc3ccccc13)CCCCC2)NCc1ccc2c(c1)OCO2	-18.1%	-2.8%
O=C(COc1ccccc1)Nc1ccc(C(=O)OCc2cc(=O)n3nc(C4CC4)sc3n2)cc1	5.7%	1.6%
C(=N\Nc1nc2ccccc2s1)/c1cccs1	-1.6%	-5.3%
O=C(Nc1ccc(/C=C/c2nc3ccccc3o2)cc1)c1c(F)cccc1F	10µM*	-0.8%
SMILES	Cruzain noTriton	Cruzain Triton
COc1ccc(-c2nc(C)c(CCNC(=O)C(=O)Nc3cccc(F)c3)s2)cc1OC	-13.6%	-2.2%
O=C(CSc1nc(-c2ccccc2)c(-c2ccccc2)o1)Nc1nnc(-c2ccccc2)s1	10µM*	-4.2%
Cc1ccc2c(c1)cc1c(=O)n(Cc3cccc(Cl)c3)nc(C)n12	1.2%	-2.5%
COc1ccc2c(c1)CCc1c(C(=O)Nc3cc(C)n(Cc4ccc(Cl)cc4)n3)noc1-2	12.6µM*	-3.3%
Cc1cc(-c2csc(N)n2)c(C)n1CCc1ccccc1	3.98µM*	-4.0%
CCOc1ccc(CNC(=O)Cn2nc(C)n3cccc3c2=O)cc1	-0.7%	-1.5%
Cc1ccc(NC(=O)CN2C(=O)C3(SCC(=O)N3c3cccc(Cl)c3)c3ccccc32)cc1C (configuration not stated)	20µM*	-5.4%
COc1ccc(CNC(=O)CCc2c(C)nc3c4cccnc4nn3c2C)cc1	-9.4%	-3.3%
CC(C)(C)c1ccc(-c2nc(SCCCOc3ccccc3)n3[nH]c(=O)cc3n2)cc1	12.6µM*	-7.2%

Screens from PubChem BioAssay.
